About 1,500 (3.8%) of roughly 39,000 compounds were called active. The entries come from a sample that favours actives as a whole.

The subject of the assay is HSkMC (human skeletal muscle cells). Nature of the assay: cytotoxicity call (relative viability < 0.9). Conditions: 10 µM.
On to `COc1ccc(S(=O)(=O)Nc2ccc3c(c2)C(=O)N([C@H](C)CO)C[C@@H](C)[C@H](CN(C)Cc2ccc(C(F)(F)F)cc2)OCCCC[C@H](C)O3)cc1`, for which the cytotoxicity call was “inactive”.

`C[C@H](CO)N1C[C@H](C)[C@@H](CN(C)C(=O)Nc2cccc3ccccc23)Oc2c(NS(=O)(=O)c3ccc(F)cc3)cccc2C1=O`: the cytotoxicity call was “inactive”.

Regarding `O=C(O)C1(c2cccs2)CCCC1`, the cytotoxicity call is “inactive”.

For the compound `C[C@@H]1CN([C@@H](C)CO)C(=O)c2cc(NC(=O)Cc3ccccc3)ccc2O[C@@H](C)CCCCO[C@H]1CN(C)Cc1ccc(C(F)(F)F)cc1`, the cytotoxicity call is “inactive”.

For the compound `CO[C@@]12[C@@H]3N[C@@H]3CN1C1=C(C(=O)C(N)=C(C)C1=O)[C@@H]2COC(N)=O`, the cytotoxicity call was “active”.

Consider `C=C(C)C1CCC2(C(=O)O)CCC3(C)C(CCC4C5(C)CCC(O)C(C)(C)C5CCC43C)C12` (stereo unspecified), for which the cytotoxicity call was “inactive”.

For the compound `C[C@H]1CN([C@@H](C)CO)C(=O)c2c(c3ccccc3n2C)-c2ccccc2CO[C@H]1CN(C)Cc1ccc(C(F)(F)F)cc1`, the cytotoxicity call was “inactive”.

On to `C[C@H]1CN([C@@H](C)CO)C(=O)c2cccc(NS(=O)(=O)c3ccc(F)cc3)c2O[C@@H]1CN(C)C(=O)Nc1cccc2ccccc12`, for which the cytotoxicity call is “inactive”.

As for `C[C@H](CO)N1C[C@H](C)[C@@H](CN(C)C(=O)Nc2ccc(C(F)(F)F)cc2)Oc2ncc(-c3ccc(C#N)cc3)cc2C1=O`, the cytotoxicity call was “inactive”.

On to `CCCCCCCCCCNc1cc(CO)c2cc[nH]c2c1`, for which the cytotoxicity call was “inactive”.

As to `COc1ccc(S(=O)(=O)Nc2ccc3c(c2)CC(=O)N([C@H](C)CO)C[C@@H](C)[C@@H](CN(C)Cc2ccc(Oc4ccccc4)cc2)O3)cc1`, the cytotoxicity call is “active”.

Consider `C[C@H](CO)N1C[C@H](C)[C@@H](CN(C)C(=O)Nc2ccc(C(F)(F)F)cc2)Oc2c(NC(=O)NC3CCCCC3)cccc2C1=O`, for which the cytotoxicity call was “inactive”.

For the compound `C[C@@H]1CN([C@@H](C)CO)C(=O)c2cc(NC(=O)Nc3ccccc3)ccc2O[C@H]1CN(C)C(=O)Nc1ccc(C(F)(F)F)cc1`, the cytotoxicity call is “inactive”.

Take `C[C@@H]1CN([C@@H](C)CO)S(=O)(=O)c2ccc(-c3ccc(C(=O)N(C)C)cc3)cc2O[C@H]1CN(C)C(=O)Cc1ccccn1`: the cytotoxicity call is “inactive”.

In the case of `COc1ccc(S(=O)(=O)N(C)C[C@H]2Oc3ncc(C#CC4(O)CCCC4)cc3C(=O)N([C@@H](C)CO)C[C@@H]2C)cc1`, the cytotoxicity call is “inactive”.

`C[C@@H]1CN([C@H](C)CO)C(=O)Cc2cc(NC(=O)Nc3ccccc3)ccc2O[C@@H]1CN(C)Cc1ccc(-c2ccccc2)cc1`: the cytotoxicity call was “active”.

As for `COc1cc(OC)cc(C(=O)Nc2nc(-c3ccc4c(c3)CCN4C(=O)CN3CCOCC3)cs2)c1`, the cytotoxicity call is “inactive”.

As for `C#CC[C@H](c1nc2cc(Cl)ccc2c(=O)n1Nc1ccccc1)N(CCCN)C(=O)c1cccc(Cl)c1F`, the cytotoxicity call was “active”.

Take `CCCCOc1cc(C(=O)NCCN(CC)CC)c2ccccc2n1.Cl`: the cytotoxicity call was “inactive”.

For `C[C@H](CO)N1C[C@H](C)[C@H](CN(C)C(=O)Nc2ccc(C(F)(F)F)cc2)OCCCC[C@H](C)Oc2ccc(NC(=O)C3CCCCC3)cc2C1=O`, the cytotoxicity call was “inactive”.

Take `Cc1cc(N)n(-c2nc(=O)c(C)c(C)[nH]2)n1`: the cytotoxicity call is “inactive”.

Consider `C[C@@H]1CCCCO[C@H](CN(C)C(=O)Cc2ccccc2)[C@H](C)CN([C@@H](C)CO)C(=O)c2cc(NC(=O)Nc3ccccc3)ccc2O1`, for which the cytotoxicity call was “inactive”.

With `CC(/C=C/C(=O)NO)=C\c1ccccc1OCc1cn(C[C@@H]2CCCN2S(=O)(=O)c2ccc(C)cc2)nn1`, the cytotoxicity call is “inactive”.

As for `C[C@@H]1CN([C@@H](C)CO)C(=O)c2cc(NC(=O)CCCN(C)C)ccc2O[C@H]1CN(C)S(=O)(=O)c1ccc(Cl)cc1`, the cytotoxicity call was “inactive”.

For the compound `C[C@@H]1CCCCO[C@@H](CN(C)Cc2ccc(Cl)c(Cl)c2)[C@@H](C)CN([C@@H](C)CO)C(=O)c2cc(NC(=O)Cc3ccccc3)ccc2O1`, the cytotoxicity call was “inactive”.

Regarding `C[C@H](CO)N1C[C@H](C)[C@H](CN(C)S(=O)(=O)c2cccs2)Oc2ccc(NS(=O)(=O)c3cn(C)cn3)cc2C1=O`, the cytotoxicity call was “inactive”.

For `O=C(O)[C@H]1C[C@H]2C(=O)NCC(=O)N2[C@H]1c1ccc(O)cc1`, the cytotoxicity call was “inactive”.

`O=C(c1ccccc1O)N1CCOCC1`: the cytotoxicity call is “inactive”.

For `Cc1ccc(S(=O)(=O)N(C)C[C@H]2Oc3ccc(NC(=O)Nc4ccc(C(F)(F)F)cc4)cc3C(=O)N([C@H](C)CO)C[C@@H]2C)cc1`, the cytotoxicity call is “inactive”.

In the case of `C[C@@H]1CN([C@H](C)CO)C(=O)Cc2cc(NC(=O)Nc3ccc4c(c3)OCO4)ccc2O[C@@H]1CN(C)S(C)(=O)=O`, the cytotoxicity call was “inactive”.

As to `C[C@@H]1CN([C@H](C)CO)C(=O)c2cc(NC(=O)C3CCCCC3)ccc2O[C@@H](C)CCCCO[C@H]1CN(C)Cc1ccccc1`, the cytotoxicity call was “inactive”.

For the compound `CCCCCCOC(=O)/N=C(/N)c1ccc(NCc2nc3cc(C(=O)N(CCC(=O)OCC)c4ccccn4)ccc3n2C)cc1`, the cytotoxicity call was “active”.

For `C[C@H](CO)N1C[C@H](C)[C@H](CN(C)S(=O)(=O)c2ccccc2)Oc2ccc(NC(=O)Cc3ccccc3)cc2C1=O`, the cytotoxicity call was “inactive”.

For `CC(=O)Nc1ncc([N+](=O)[O-])s1`, the cytotoxicity call was “inactive”.

On to `C[C@@H]1CC[C@@]2(OC1)O[C@H]1C[C@H]3[C@H]4C[C@@H](O)[C@H]5C[C@@H](O[C@@H]6O[C@H](CO)[C@H](O[C@@H]7O[C@H](CO)[C@@H](O)[C@H](O[C@@H]8OC[C@@H](O)[C@H](O)[C@H]8O)[C@H]7O[C@@H]7O[C@H](CO)[C@@H](O[C@@H]8O[C@H](CO)[C@@H](O)[C@H](O)[C@H]8O)[C@H](O)[C@H]7O)[C@H](O)[C@H]6O)CC[C@]5(C)[C@@H]4CC[C@]3(C)[C@H]1[C@@H]2C`, for which the cytotoxicity call was “active”.

As for `COc1ccc2c3c([nH]c2c1)[C@@H](CO)N(CC1CCCC1)C[C@]13CCN(CC1)C(=O)Nc1cccc(c1)F`, the cytotoxicity call is “inactive”.

For `C[C@@H]1CN([C@@H](C)CO)C(=O)c2cccc(NS(=O)(=O)c3ccc(F)cc3)c2O[C@H]1CN(C)C(=O)Nc1cccc2ccccc12`, the cytotoxicity call is “active”.

On to `COc1cccc(S(=O)(=O)N(C)C[C@@H]2Oc3ncc(C#CCN(C)C)cc3C(=O)N([C@@H](C)CO)C[C@@H]2C)c1`, for which the cytotoxicity call was “inactive”.

Consider `C[C@H]1CN([C@@H](C)CO)C(=O)c2cccc(NC(=O)NC3CCCCC3)c2O[C@H]1CN(C)C(=O)Nc1ccc(C(F)(F)F)cc1`, for which the cytotoxicity call was “active”.

Consider `COc1ccc(S(=O)(=O)Nc2ccc3c(c2)C(=O)N([C@H](C)CO)C[C@H](C)[C@H](CN(C)Cc2ccc(Oc4ccccc4)cc2)O3)cc1`, for which the cytotoxicity call was “inactive”.

`C[C@H](CO)N1C[C@H](C)[C@@H](CN(C)Cc2ccccc2C(F)(F)F)OCc2ccccc2-c2ccccc2C1=O`: the cytotoxicity call was “inactive”.

These data come from the antibiotic and cytotoxicity screens of Wong et al. (2023).
